Test results as given in PubChem BioAssay (NCI).
About 83,000 compounds went through this panel and 20% of them were active in at least one assay; those are over-represented in the sample as a whole.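 A percent growth of 40 corresponds to 60% growth inhibition; 0 means no net growth; -100 means all cells died. Active threshold: below 10.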 Activity calls are given as the source filed them.

Columns and labels:
Assay in all cases: NCI-60 one-dose screen, 48 h (100 = growth as untreated, 0 = no growth, -100 = all killed)
Conditions in all cases: 10 µM
HCT-15 colon = system: HCT-15 colon
HT29 colon = system: HT29 colon
SNB-75 CNS = system: SNB-75 CNS
SNB-19 CNS = system: SNB-19 CNS
U251 CNS = system: U251 CNS
PC-3 prostate = system: PC-3 prostate
SK-MEL-5 melanoma = system: SK-MEL-5 melanoma
UACC-62 melanoma = system: UACC-62 melanoma
LOX IMVI melanoma = system: LOX IMVI melanoma
SK-MEL-28 melanoma = system: SK-MEL-28 melanoma
SK-MEL-2 melanoma = system: SK-MEL-2 melanoma
SN12C renal = system: SN12C renal
UO-31 renal = system: UO-31 renal
TK-10 renal = system: TK-10 renal
ACHN renal = system: ACHN renal
CAKI-1 renal = system: CAKI-1 renal
A498 renal = system: A498 renal
CCRF-CEM leukemia = system: CCRF-CEM leukemia
MOLT-4 leukemia = system: MOLT-4 leukemia
EKVX NSCLC = system: EKVX NSCLC

Measured: growth

O=C(NC1CCN(Cc2ccccc2)CC1)c1cc(-c2ccncc2)nc2ccc(Cl)cc12
active: U251 CNS 7.4% | UACC-62 melanoma 7.85% | CCRF-CEM leukemia 2.77% | MOLT-4 leukemia 7.58%
inactive: HCT-15 colon 24.2% | HT29 colon 19.9% | SNB-75 CNS 68.7% | SNB-19 CNS 24.8% | PC-3 prostate 33.9% | SK-MEL-5 melanoma 16% | LOX IMVI melanoma 15.3% | SK-MEL-28 melanoma 46.5% | SK-MEL-2 melanoma 44.1% | SN12C renal 27.3% | UO-31 renal 11.9% | TK-10 renal 61.4% | ACHN renal 19.9% | CAKI-1 renal 13.4% | A498 renal 11%

CS(=O)(=O)Nc1ccc([N+](=O)[O-])cc1Oc1ccccc1
inactive: HCT-15 colon 104% | HT29 colon 99.9% | SNB-75 CNS 110% | SNB-19 CNS 104% | U251 CNS 90.4% | PC-3 prostate 95.4% | SK-MEL-5 melanoma 84.2% | UACC-62 melanoma 89.8% | LOX IMVI melanoma 88.2% | SK-MEL-28 melanoma 118% | SK-MEL-2 melanoma 125% | EKVX NSCLC 87.6% | UO-31 renal 81.5% | TK-10 renal 117% | CAKI-1 renal 78.7% | A498 renal 92% | CCRF-CEM leukemia 85.5% | MOLT-4 leukemia 84.8%

COc1ccc(-c2nc(-c3nc4ccc(OC)cc4[nH]3)c3ccccn23)cc1
inactive: HCT-15 colon 59.7% | HT29 colon 58.6% | SNB-75 CNS 57% | SNB-19 CNS 85.5% | U251 CNS 61.6% | PC-3 prostate 35% | SK-MEL-5 melanoma 59% | UACC-62 melanoma 79% | LOX IMVI melanoma 71.1% | SK-MEL-28 melanoma 98.1% | SK-MEL-2 melanoma 71.3% | SN12C renal 71.4% | UO-31 renal 25.5% | TK-10 renal 79.3% | ACHN renal 64.2% | CAKI-1 renal 64% | A498 renal 55.5% | CCRF-CEM leukemia 33.8% | MOLT-4 leukemia 45.5%

COc1cc(OC)cc(N2CCN(C(=O)Nc3nc4cc(F)ccc4nc3OC)CC2)c1
active: HCT-15 colon 7.06% | HT29 colon 3.96% | SK-MEL-5 melanoma -42.2% | A498 renal -8.09% | MOLT-4 leukemia 8.4%
inactive: SNB-75 CNS 27.9% | SNB-19 CNS 28.7% | U251 CNS 17.5% | PC-3 prostate 22.4% | UACC-62 melanoma 47.9% | LOX IMVI melanoma 23.6% | SK-MEL-28 melanoma 77.1% | SK-MEL-2 melanoma 42.1% | SN12C renal 29.6% | UO-31 renal 34.5% | TK-10 renal 47.5% | ACHN renal 30.2% | CAKI-1 renal 29.7% | CCRF-CEM leukemia 14.7%

CN(C)CCCN1c2ccccc2Sc2ccc(C(F)(F)F)cc21
active: HT29 colon -8.15% | SNB-75 CNS -2.79% | SK-MEL-5 melanoma -95.4% | UACC-62 melanoma -52.6% | LOX IMVI melanoma -75.3% | SK-MEL-28 melanoma -64.1% | SK-MEL-2 melanoma -16.3% | MOLT-4 leukemia 6.88%
inactive: HCT-15 colon 17.3% | SNB-19 CNS 35.9% | U251 CNS 19.5% | PC-3 prostate 23.3% | EKVX NSCLC 43.4% | UO-31 renal 18.7% | CAKI-1 renal 22.4% | A498 renal 62.8% | CCRF-CEM leukemia 16.5%

Cc1cc(C(C)(C)CC(C)(C)C)ccc1OCCOCC[N+](C)(C)Cc1ccccc1
inactive: HCT-15 colon 94.6% | UO-31 renal 65.4% | CAKI-1 renal 89.1%
active: HT29 colon -81.2% | SNB-75 CNS -63.4% | SNB-19 CNS -80.8% | U251 CNS -86.2% | PC-3 prostate -19.4% | SK-MEL-5 melanoma -95.8% | UACC-62 melanoma -91.9% | LOX IMVI melanoma -92.9% | SK-MEL-28 melanoma -92% | SK-MEL-2 melanoma -34.2% | EKVX NSCLC -0.736% | TK-10 renal -11.6% | A498 renal 4.39% | CCRF-CEM leukemia -8.84% | MOLT-4 leukemia -39.6%

O=C(CSc1nnc(-c2ccc(Cl)cc2)o1)c1ccccc1
inactive: HCT-15 colon 99% | HT29 colon 96.1% | SNB-75 CNS 98.3% | SNB-19 CNS 101% | U251 CNS 96% | PC-3 prostate 86.9% | SK-MEL-5 melanoma 91.7% | UACC-62 melanoma 92.4% | LOX IMVI melanoma 94.3% | SK-MEL-28 melanoma 102% | SK-MEL-2 melanoma 104% | EKVX NSCLC 102% | TK-10 renal 97.5% | ACHN renal 101% | CAKI-1 renal 99.3% | A498 renal 106% | CCRF-CEM leukemia 94.3% | MOLT-4 leukemia 104%

C[N+]1=C(/C=C/c2ccc(I)cc2)C(C)(C)c2ccccc21
active: CCRF-CEM leukemia 2.26% | MOLT-4 leukemia 8.77%
inactive: HCT-15 colon 86.6% | HT29 colon 97.2% | SNB-75 CNS 95.9% | SNB-19 CNS 96.7% | U251 CNS 40.6% | PC-3 prostate 87.3% | SK-MEL-5 melanoma 90.4% | UACC-62 melanoma 95.3% | LOX IMVI melanoma 38% | SK-MEL-28 melanoma 84.7% | SK-MEL-2 melanoma 95.6% | EKVX NSCLC 91.5% | UO-31 renal 83.5% | ACHN renal 94.7% | CAKI-1 renal 94.4% | A498 renal 104%

N#CN1CC[C@H](C(=O)Nc2ncc(-c3ccccc3)s2)C1
active: HCT-15 colon 3.19% | HT29 colon -35.6% | SNB-75 CNS -43.8% | U251 CNS 2.64% | SK-MEL-5 melanoma -56% | UACC-62 melanoma -37.1% | LOX IMVI melanoma 4.1% | SK-MEL-28 melanoma 5.29% | SK-MEL-2 melanoma -43.8% | EKVX NSCLC -0.13% | TK-10 renal -30.9% | ACHN renal 4.65% | CAKI-1 renal 9.65% | A498 renal -47% | CCRF-CEM leukemia 9.27% | MOLT-4 leukemia -19.7%
inactive: SNB-19 CNS 12.4% | PC-3 prostate 11.1%

CC(C)c1[nH]nc2c(NCc3ccc(-c4ccccn4)cc3)nc(SCCN(C)C)nc12
active: HCT-15 colon 6.46% | HT29 colon -15.7% | SNB-75 CNS -55.9% | U251 CNS 7.48% | PC-3 prostate 2.89% | SK-MEL-5 melanoma 1.36% | UACC-62 melanoma -37.2% | LOX IMVI melanoma -7.56% | SK-MEL-28 melanoma 5.17% | SK-MEL-2 melanoma -65.6% | EKVX NSCLC -5.89% | TK-10 renal 6.52% | ACHN renal 7.84% | CCRF-CEM leukemia 1.67% | MOLT-4 leukemia -8.11%
inactive: SNB-19 CNS 13.7% | UO-31 renal 16.7% | CAKI-1 renal 18.9%

COc1cccc2c1O/C(=C\c1ccc([N+](=O)[O-])s1)C2=O
inactive: HT29 colon 77.3% | SNB-75 CNS 81.5% | SNB-19 CNS 86.6% | U251 CNS 45.2% | PC-3 prostate 32.9% | SK-MEL-5 melanoma 73.7% | UACC-62 melanoma 35.9% | LOX IMVI melanoma 40.6% | SK-MEL-28 melanoma 78.4% | SK-MEL-2 melanoma 43.3% | SN12C renal 70.1% | TK-10 renal 73.6% | ACHN renal 67.5% | CAKI-1 renal 90.9% | A498 renal 109% | CCRF-CEM leukemia 43.6% | MOLT-4 leukemia 75.5%
active: HCT-15 colon 8.57% | UO-31 renal -0.107%

NC1CCC(Nc2nc(NCc3cc(Cl)ccc3O)c3ncn(C4CCCC4)c3n2)CC1 (configuration not stated)
active: HCT-15 colon -10.1% | HT29 colon -16.9% | SNB-75 CNS -85.8% | SNB-19 CNS 9.87% | U251 CNS -22.8% | PC-3 prostate -8.24% | SK-MEL-5 melanoma -93.7% | UACC-62 melanoma -58.8% | LOX IMVI melanoma -73.7% | SK-MEL-28 melanoma -44.7% | SK-MEL-2 melanoma -73.7% | EKVX NSCLC -18.7% | UO-31 renal 1.65% | ACHN renal -5.98% | CAKI-1 renal 9.61% | A498 renal -67.1% | CCRF-CEM leukemia -0.96% | MOLT-4 leukemia -15.5%

Nc1c(CNCc2nnn(Cc3ccccc3)c2N)nnn1Cc1ccccc1
inactive: HCT-15 colon 93.9% | HT29 colon 105% | SNB-75 CNS 99% | SNB-19 CNS 103% | U251 CNS 97.6% | PC-3 prostate 98.9% | SK-MEL-5 melanoma 104% | UACC-62 melanoma 102% | LOX IMVI melanoma 95.3% | SK-MEL-28 melanoma 115% | SK-MEL-2 melanoma 103% | SN12C renal 99% | UO-31 renal 86.5% | TK-10 renal 102% | ACHN renal 99.6% | CAKI-1 renal 101% | A498 renal 98.4% | CCRF-CEM leukemia 95.4% | MOLT-4 leukemia 102%

COc1nc2c(c(=O)[nH]1)C(c1ccc(Oc3ccnc4cc(Cl)ccc34)c(OC)c1)C=C(c1cc(OC)c(OC)c(OC)c1)N2 (configuration not stated)
inactive: HCT-15 colon 98.8% | HT29 colon 89.8% | SNB-75 CNS 91.9% | SNB-19 CNS 89.1% | U251 CNS 97.4% | PC-3 prostate 87.2% | SK-MEL-5 melanoma 95.1% | UACC-62 melanoma 95.9% | LOX IMVI melanoma 95.5% | SK-MEL-28 melanoma 116% | SK-MEL-2 melanoma 82.6% | SN12C renal 90.7% | UO-31 renal 74.5% | TK-10 renal 103% | ACHN renal 102% | CAKI-1 renal 94.1% | A498 renal 81.9% | CCRF-CEM leukemia 87.4% | MOLT-4 leukemia 78%

CCOC(=O)/C(C#N)=C(/C)C1CC1
inactive: HCT-15 colon 98.6% | HT29 colon 112% | SNB-75 CNS 87.7% | SNB-19 CNS 110% | U251 CNS 100% | PC-3 prostate 97.3% | SK-MEL-5 melanoma 99.6% | UACC-62 melanoma 107% | LOX IMVI melanoma 106% | SK-MEL-28 melanoma 106% | SK-MEL-2 melanoma 111% | SN12C renal 107% | UO-31 renal 88.3% | TK-10 renal 116% | ACHN renal 105% | CAKI-1 renal 104% | A498 renal 94.1% | CCRF-CEM leukemia 103% | MOLT-4 leukemia 114%

O=C(O)CCCN1C(=O)NC2(C1=O)c1ccccc1-c1ccccc12
inactive: HCT-15 colon 102% | HT29 colon 93.3% | SNB-75 CNS 88.9% | SNB-19 CNS 104% | U251 CNS 94.7% | PC-3 prostate 94.4% | SK-MEL-5 melanoma 96% | UACC-62 melanoma 99.3% | LOX IMVI melanoma 94.8% | SK-MEL-28 melanoma 107% | SK-MEL-2 melanoma 83.2% | EKVX NSCLC 98.3% | UO-31 renal 88.4% | ACHN renal 104% | CAKI-1 renal 98.4% | A498 renal 101% | CCRF-CEM leukemia 96.5% | MOLT-4 leukemia 101%

Cc1ccc(C)c(S(=O)(=O)NC2c3ccccc3Oc3ccccc32)c1
inactive: HCT-15 colon 94% | HT29 colon 88.8% | SNB-75 CNS 91% | SNB-19 CNS 102% | U251 CNS 92.1% | PC-3 prostate 89% | SK-MEL-5 melanoma 101% | UACC-62 melanoma 95.1% | LOX IMVI melanoma 94.1% | SK-MEL-28 melanoma 106% | SK-MEL-2 melanoma 101% | EKVX NSCLC 100% | UO-31 renal 81.4% | ACHN renal 82.3% | CAKI-1 renal 88.7% | A498 renal 90.9% | CCRF-CEM leukemia 73.7% | MOLT-4 leukemia 89.3%
